Compound activity (PubChem)
An excerpt weighted towards active compounds, which were near 9.4% of everything screened.
Pf growth 48h – Primary qHTS for delayed death inhibitors of the malarial parasite plastid, 48 hour incubation; P. falciparum luciferase growth in erythrocytes, 48 h; Potency, µM (highest dose often 28.7 µM), inactives show at the top dose activity change, negative = inhibition, usual class: inhibitors; actives 5.9% (n = 310,000); AID 504832, 2011; note: % is set by controls: 0 for no effect and ±100 for the full control effect
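Luminescence readout; reporter = integrated firefly luciferase in P. falciparum. RBC culture at 2% hematocrit, 0.1% parasitemia final, 37 C/5% CO2; decreased signal taken as growth inhibition.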
AMA1 RON2 block – qHTS for Inhibitors of AMA1-RON; Towards Development of Antimalarial Drug Lead: Primary Screen; actives 0.2% (n = 360,000); AID 720542, 2013; Potency, µM (doses to about 58.2 µM), for the others: top-dose activity change, negative = inhibition, hits mostly inhibitors; AlphaScreen AMA1-biotinylated RON2 peptide binding; Plasmodium falciparum AMA1 (3D7) - RON2 peptide interaction;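 note: 0% = vehicle wells and -100% = peptide control; nearly all actives have a fitted effect of over 45% in size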
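AMA1 (3D7) with his tag at 25 nM final met compounds first, then biotinylated RON2 peptide at 25 nM; detection used donor plus acceptor beads, 10 µg/mL apiece, read by AlphaScreen after 30 min at room temperature.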
Pf growth 96h – Primary qHTS for delayed death inhibitors of the malarial parasite plastid, 96 hour incubation | AID 504834, 2011 | actives 6.9% (n = 320,000) | P. falciparum luciferase reporter growth, 96 h | Potency, µM (highest dose often 28.7 µM), inactives show top-dose activity change, negative = inhibition, usual class: inhibitors; note: % is set by controls: 0 for no effect and ±100 for the full control effect
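Infected RBCs, 2% Hct / 0.05% parasitemia final; luciferase-reporter P. falciparum; cpd 96 h, 37 C, 5% CO2; luciferase detection reagent; luminescence.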
SARS PLpro yeast – qHTS of Yeast-based Assay for SARS-CoV PLP; S. cerevisiae expressing SARS-CoV PLpro, growth rescue; Potency, µM (top dose mostly 32.9 µM), for inactives: at the top dose activity, positive = growth rescue, usual class: activators; actives 0.19% (n = 330,000); AID 485353, 2010; calls by dose curve; note: 0% is about no effect; nearly all actives have a fitted effect of over 55% in size
Starred values were filed as active, the others as inactive; [ ] = another dose, or the depositor's remark. Unless noted, calls come from the whole dose curve; as a rule, active = well fitted curve in the direction sought with a large enough effect; inconclusive = small, poorly fitted or top-dose-only effect, or another doubt; inactive = no such curve, though single readings can be large; an effect the other way counts as inactive or inconclusive. Potency is the fitted concentration of half-maximal effect.

How did Cc1noc(C)c1COc1cccc(C(=O)Nc2ccc(C#N)cc2)c1 do in these assays?
Pf growth 48h: inconclusive; AMA1 RON2 block: -10.2%; Pf growth 96h: 0.0%; SARS PLpro yeast: -12.0%

What do the screens show for `CCOc1ccccc1Nc1nnc(SCC(=O)Nc2cccc(S(=O)(=O)NC3=NCCCCC3)c2)s1`?
Pf growth 48h: inconclusive; AMA1 RON2 block: -13.1%; Pf growth 96h: 9.28µM*; SARS PLpro yeast: 3.1%

Results for COc1ccc(S(=O)(=O)N(C)C)cc1NC(C)C(=O)Nc1cccc(C#N)c1 (stereo unspecified) ?
Pf growth 48h: 2.94µM*; AMA1 RON2 block: -7.2%; Pf growth 96h: inconclusive; SARS PLpro yeast: -0.3%

What do the screens show for `Cc1cc(Cl)ccc1OCC(=O)NNC(=O)C1CCCO1` (stereo unspecified)?
Pf growth 48h: 17.1%; AMA1 RON2 block: 58.8%; Pf growth 96h: 16.0%; SARS PLpro yeast: 1.7%

Results for O=C1CC(c2ccco2)CC(O)=C1C=NCC1NCCc2ccccc21 (stereo unspecified) ?
Pf growth 48h: 10.4µM*; AMA1 RON2 block: -28.1%; Pf growth 96h: 1.0%; SARS PLpro yeast: -12.1%

How did O=C(CS(=O)(=O)Cc1ccccc1)Nc1ccc(S(=O)(=O)N2CCCCCC2)cc1 do in these assays?
Pf growth 48h: inconclusive; AMA1 RON2 block: -10.4%; Pf growth 96h: -10.9%; SARS PLpro yeast: -3.0%

What do the screens show for `O=C(NC(=S)Nc1cccnc1)c1cccc(Br)c1`?
Pf growth 48h: 11.4%; AMA1 RON2 block: 77.9%; Pf growth 96h: -0.4%; SARS PLpro yeast: -8.2%

What do the screens show for `Cc1ccc(CNC(=O)CSCc2ccc(F)cc2)cc1`?
Pf growth 48h: 0.1%; AMA1 RON2 block: -0.6%; Pf growth 96h: 9.5%; SARS PLpro yeast: -1.3%

How did CCOc1ccccc1NC(=O)CSc1nnc(CNC(=O)COc2ccc(Cl)cc2)o1 do in these assays?
Pf growth 48h: 6.1%; AMA1 RON2 block: -10.4%; Pf growth 96h: 10.4µM*; SARS PLpro yeast: -1.7%

Results for COc1cc(/C=N/Nc2snc(SC)c2C#N)cc(OC)c1OC ?
Pf growth 48h: 3.7%; AMA1 RON2 block: 8.8%; SARS PLpro yeast: 5.5%

Results for CNC(=O)C1CC(=O)N(c2ccc(C)cc2)C1 (stereo unspecified) ?
Pf growth 48h: 10.6%; AMA1 RON2 block: 5.3%; Pf growth 96h: -74.0%; SARS PLpro yeast: 4.3%

What do the screens show for `CCOc1ccccc1OCC(=O)Nc1cccc(S(=O)(=O)NC2=NCCCCC2)c1`?
Pf growth 48h: inconclusive; AMA1 RON2 block: 6.4%; Pf growth 96h: inconclusive; SARS PLpro yeast: -0.6%

How did COC(=O)c1cc2ccsc2n1Cc1nc(-c2cccc(Cl)c2)oc1C do in these assays?
AMA1 RON2 block: -12.7%; Pf growth 96h: 4.15µM*; SARS PLpro yeast: 4.6%

What do the screens show for `O=C(COC(=O)c1ccc([N+](=O)[O-])s1)NCc1ccc(F)cc1`?
Pf growth 48h: -2.8%; AMA1 RON2 block: -2.3%; Pf growth 96h: -6.6%; SARS PLpro yeast: -54.1%

Results for O=C(NCc1ccccc1)C1=C[C@@H](c2csc3ccccc23)C[C@@H](OCCCCO)O1 ?
Pf growth 48h: inconclusive; AMA1 RON2 block: 9.3%; Pf growth 96h: inconclusive; SARS PLpro yeast: -3.8%

How did CCN(CC)C(=O)c1ccc(/C=C/c2c[nH]c3ccccc23)[n+](C)c1 do in these assays?
Pf growth 48h: 0.738µM*; AMA1 RON2 block: -9.2%; Pf growth 96h: 0.37µM*; SARS PLpro yeast: 1.7%

What do the screens show for `O=C(Nc1ccccc1)C1=C[C@H](c2coc3ccccc3c2=O)C[C@H](OCc2ccc(CO)cc2)O1`?
Pf growth 48h: inconclusive; AMA1 RON2 block: -5.0%; Pf growth 96h: inconclusive; SARS PLpro yeast: -1.8%

How did COc1ccc(C)cc1NCC(=O)Nc1ccc(C(C)(C)C)cc1 do in these assays?
Pf growth 48h: inconclusive; AMA1 RON2 block: inconclusive; Pf growth 96h: 9.28µM*; SARS PLpro yeast: -16.3%

What do the screens show for `COc1cc2cnc(-c3ccccc3)c(-c3ccc(C#N)cc3)c2cc1OC`?
Pf growth 48h: 2.33µM*; AMA1 RON2 block: -2.6%; Pf growth 96h: inconclusive; SARS PLpro yeast: -11.8%

Results for O=C(Oc1ccc(-c2ccccc2)cc1)C1C2CCCCC21 (stereo unspecified) ?
Pf growth 48h: 11.6%; AMA1 RON2 block: -15.3%; Pf growth 96h: -2.2%; SARS PLpro yeast: -6.0%

How did CN(C)S(=O)(=O)c1cccc(NC(=O)COc2cccc(C#N)c2)c1 do in these assays?
Pf growth 48h: 21.9%; AMA1 RON2 block: -10.8%; Pf growth 96h: 7.8%; SARS PLpro yeast: 6.0%

What do the screens show for `c1ccc(-c2nnc(N3CCCC3)nc2-c2ccccc2)cc1`?
Pf growth 48h: -14.8%; AMA1 RON2 block: 7.4%; Pf growth 96h: -26.1%; SARS PLpro yeast: -6.2%

What do the screens show for `CCOC(=O)c1ccc(NC2=CC(=O)C(=O)c3ccccc32)cc1`?
Pf growth 48h: 5.86µM*; AMA1 RON2 block: -7.5%; Pf growth 96h: 70.0%; SARS PLpro yeast: -2.2%

What do the screens show for `COc1ccc(NC(=O)CNc2cc(C)ccc2C)cc1S(=O)(=O)N1CCOCC1`?
Pf growth 48h: inconclusive; AMA1 RON2 block: -3.1%; Pf growth 96h: 14.7µM*; SARS PLpro yeast: -9.6%

Results for C#CCNC(=O)C1=C[C@@H](c2csc3ccccc23)C[C@@H](OCc2ccc(CO)cc2)O1 ?
Pf growth 48h: inconclusive; AMA1 RON2 block: -12.8%; Pf growth 96h: 5.22µM*; SARS PLpro yeast: -3.6%

Results for COc1ccc(NC(=O)C2(C)Cc3c(-c4ccc5c(c4)OCO5)ccnc3O2)cc1 (stereo unspecified) ?
AMA1 RON2 block: -17.1%

How did OCCN(CC(O)Cn1ccc2ccccc21)CC(O)Cn1ccc2ccccc21 (stereo unspecified) do in these assays?
Pf growth 48h: inconclusive; AMA1 RON2 block: -6.6%; Pf growth 96h: 11.3%; SARS PLpro yeast: 1.4%

What do the screens show for `Cc1ccc2nc(N3C(=O)C(O)=C(C(=O)c4ccc(C)o4)C3c3ccco3)sc2c1` (stereo unspecified)?
Pf growth 48h: 51.7%; AMA1 RON2 block: -10.3%; Pf growth 96h: 6.75µM*; SARS PLpro yeast: -2.9%

Results for COc1ccc(Nc2cc(C)nc(NCc3ccccc3)n2)cc1 ?
Pf growth 48h: 0.465µM*; AMA1 RON2 block: inconclusive; Pf growth 96h: 1.65µM*; SARS PLpro yeast: -0.4%

What do the screens show for `O=C1CCCC2=C1C(c1ccccc1)CC(=O)N2c1ccccc1` (stereo unspecified)?
Pf growth 48h: -12.9%; AMA1 RON2 block: -3.5%; Pf growth 96h: 13.1µM*; SARS PLpro yeast: -0.5%
